LmPK inh: inhibitors of Leishmania mexicana pyruvate kinase. purified LmPK, Kinase-Glo ATP luminescence, 1 h. hit rate 0.37% among 290,000. Q27686. Potency, µM (top dose mostly 57.5 µM), for inactives: at the highest dose activity change, negative = inhibition, most hits filed as inhibitors; further: potency means the concentration at half of the fitted maximal effect; on the % scale 0 is the no-effect control and ±100 the full control effect
Target sequence (Q27686 whole entry, looked up): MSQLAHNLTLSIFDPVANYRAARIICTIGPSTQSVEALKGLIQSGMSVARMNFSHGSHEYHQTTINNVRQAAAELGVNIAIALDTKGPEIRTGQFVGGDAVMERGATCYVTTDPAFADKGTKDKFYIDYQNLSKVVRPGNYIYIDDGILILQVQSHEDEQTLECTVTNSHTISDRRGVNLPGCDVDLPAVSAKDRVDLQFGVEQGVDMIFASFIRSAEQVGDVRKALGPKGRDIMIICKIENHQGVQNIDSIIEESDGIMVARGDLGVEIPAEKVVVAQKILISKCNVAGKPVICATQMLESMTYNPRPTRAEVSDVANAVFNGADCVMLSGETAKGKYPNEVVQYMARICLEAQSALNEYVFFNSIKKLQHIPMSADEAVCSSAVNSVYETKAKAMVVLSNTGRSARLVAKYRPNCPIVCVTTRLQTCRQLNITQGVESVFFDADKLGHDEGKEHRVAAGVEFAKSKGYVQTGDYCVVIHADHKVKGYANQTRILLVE
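ATP generated from ADP (0.1 mM) and PEP (0.5 mM) by 0.1 nM LmPK over 1 h at room temperature (pH 7.2 imidazole buffer) was detected by coupled luciferase luminescence. Values were normalized to uninhibited and no-enzyme wells.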
Cycloheximide cs: counter-screen hit for Shiga toxin inhibitors, cycloheximide; cell reporter, cycloheximide protein synthesis inhibition counterscreen; max response, %; hit rate 12% among 300,000; AID 2314; in the data active means max response mostly above about 13%, no sharp cut-off; inactive means mostly below about 14%; further: read at 38.3 µM for the half of the compounds with a filed dose; 0% is about no effect
Sm TGR inh: S. mansoni TGR enzyme inhibition | Q962Y6 | AID 485364 | purified TGR, DTNB reduction, TNB absorbance 405 nm | hit rate 3% among 360,000 | Potency, µM (titrated, usually from 114 µM), without a hit: top-dose activity change, negative = inhibition, most hits filed as inhibitors; further: potency means the concentration at half of the fitted maximal effect; on the % scale 0 is the no-effect control and ±100 the full control effect; nearly all actives have a fitted effect of over 60% in size
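Kinetic colorimetric format: TGR-catalysed, NADPH-driven DTNB reduction monitored via TNB absorbance. Enzyme dispensed at 20 nM; compound exposure 15 min at room temperature before reaction start.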
FBPA Giardia inh: blocks Giardia fructose-bisphosphate aldolase activity | A8B2U2 | purified Giardia FBPA | Potency, µM (doses to about 59.6 µM), without a hit: top-dose activity, negative = inhibition, most hits filed as inhibitors | hit rate 0.71% among 290,000 | AID 2451; further: potency means the concentration at half of the fitted maximal effect; on the % scale 0 is the no-effect control and ±100 the full control effect; nearly all actives have a fitted effect of over 55% in size
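40 nM FBPA preincubated 10 min at RT with compound (up to 57.5 uM final), then substrate plus GAPDH/TPI/NAD/arsenate coupling and diaphorase/resazurin added. Fluorescence read after 20 min at RT, 525/598 nm.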
Tb PYK inh: inhibitors of Trypanosoma brucei pyruvate kinase; Q57TT1; TbPYK enzyme, Kinase-Glo Plus ATP luminescence, 45 min; Potency, µM (titrated, usually from 76.8 µM), for the others: at the top dose activity, negative = inhibition, hits mostly inhibitors; hit rate 0.12% among 410,000; further: potency means the concentration at half of the fitted maximal effect; on the % scale 0 is the no-effect control and ±100 the full control effect; nearly all actives have a fitted effect of over 50% in size
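Glycolytic pyruvate kinase of T. brucei was incubated with substrate, test compound and 130 uM ADP for 45 minutes at room temperature. Luminescent Kinase-Glo Plus signal was measured after 10 minutes.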
Shiga toxin inh: Shiga toxin inhibition; Vero cells, Shiga toxin protein synthesis inhibition reporter; inhibition, % at 38.7 µM; hit rate 9.2% among 290,000; AID 2315; in the data active means inhibition mostly above about 28%, no sharp cut-off; inactive means mostly below about 43%; further: 0% is about no effect
An asterisk follows results filed as active. The full list was thinned out, with hits kept by preference. Unless noted, the call rests on the fitted dose curve; in most records, active means well fitted curve in the direction sought with a large enough effect; inconclusive means small, poorly fitted or top-dose-only effect, or another doubt; inactive means no such curve, though single readings can be large; an effect the other way counts as inactive or inconclusive.

What do the screens show for `O=C(O)CCCCCNS(=O)(=O)/C=C/c1ccccc1`?
LmPK inh: 2.5%; Cycloheximide cs: -1.3; FBPA Giardia inh: 4.9%; Tb PYK inh: -10.3%; Shiga toxin inh: -11.2

Results for CN1CCN(C(=O)Nc2ccccc2)CC1 ?
LmPK inh: -1.4%; Cycloheximide cs: 2.1; FBPA Giardia inh: inconclusive; Tb PYK inh: 0.6%; Shiga toxin inh: -1.1

What do the screens show for `N=c1c2c(ncn1Cc1ccco1)Oc1ccc3ccccc3c1C2c1ccccc1` (configuration not stated)?
LmPK inh: 2.2%; Cycloheximide cs: 20.5*; Sm TGR inh: -9.3%; FBPA Giardia inh: 1.9%; Tb PYK inh: -0.8%; Shiga toxin inh: active

How did Cc1cnc(Nc2ccc(F)cc2Cl)nc1-c1c[nH]c(C(=O)N[C@H](CO)c2cccc(Cl)c2)c1 do in these assays?
Tb PYK inh: 0.0%

Results for N/C(=N\OC(=O)Cc1ccc(-c2ccccc2)cc1)c1cccnc1 ?
LmPK inh: 4.0%; Cycloheximide cs: 13.7; Sm TGR inh: 16.9%; FBPA Giardia inh: -2.2%; Tb PYK inh: -24.5%; Shiga toxin inh: 3.7

What do the screens show for `COc1ccc(C(C(=O)NC2CCCC2)N(Cc2ccccc2)C(=O)c2nsc(Cl)c2Cl)cc1` (configuration not stated)?
LmPK inh: 4.3%; Cycloheximide cs: -0.5; Sm TGR inh: -0.3%; FBPA Giardia inh: -7.6%; Tb PYK inh: -3.5%; Shiga toxin inh: 22.7

What do the screens show for `CCOC(=S)SCc1cn2ccc(C)cc2n1`?
LmPK inh: -2.8%; Cycloheximide cs: 33.7*; Sm TGR inh: 0.7%; FBPA Giardia inh: inconclusive; Tb PYK inh: -1.7%; Shiga toxin inh: 11.9

Results for Cc1ccsc1CN(C)CC(=O)NCC(=O)Nc1ccc(F)c(F)c1F ?
Tb PYK inh: 0.2%

What do the screens show for `CCCc1nnc2n1N=C(c1ccc(C)cc1)CS2`?
LmPK inh: -7.2%; Cycloheximide cs: 3.8; Sm TGR inh: 44.7µM*; Tb PYK inh: -4.3%; Shiga toxin inh: -3.0

How did Cc1ccccc1-n1c(-c2csc(C)c2C)n[nH]c1=S do in these assays?
LmPK inh: 7.94µM*; Cycloheximide cs: 16.6*; Sm TGR inh: -0.1%; FBPA Giardia inh: 8.5%; Tb PYK inh: inconclusive; Shiga toxin inh: 45.7*

Results for Cc1nc2sc(-c3ccccc3)cc2c(=O)n1-n1cccc1 ?
LmPK inh: -5.8%; Cycloheximide cs: 42.4*; Sm TGR inh: 2.0%; FBPA Giardia inh: 0.4%; Tb PYK inh: -4.9%; Shiga toxin inh: 112.9*

How did CCn1c(C)cc(/C=C2\NC(=O)N(CC(=O)Nc3cccc(C)c3)C2=O)c1C do in these assays?
LmPK inh: 4.1%; Cycloheximide cs: 0.6; Sm TGR inh: -33.0%; FBPA Giardia inh: -27.7%; Tb PYK inh: 0.4%; Shiga toxin inh: -11.1

What do the screens show for `CN(Cc1ccccc1)C(=C(Cl)Cl)C(=C1NCCN1)[N+](=O)[O-]`?
LmPK inh: -2.6%; Cycloheximide cs: -2.5; Sm TGR inh: 35.5µM*; FBPA Giardia inh: inconclusive; Tb PYK inh: -2.9%; Shiga toxin inh: 15.6

What do the screens show for `CS(=O)(=O)N1CCC2(CC1)CN(c1ccccc1)C2`?
FBPA Giardia inh: -0.2%; Tb PYK inh: 3.4%

Results for CCOC(=O)Cc1csc(NC(=O)c2cc(C)c(C)s2)n1 ?
Sm TGR inh: -8.9%; Tb PYK inh: 2.4%

How did COc1ccc2cc(C(=O)C3CCCN(C(=O)CCc4cnn(C)c4)C3)ccc2c1 (configuration not stated) do in these assays?
LmPK inh: -7.7%; Cycloheximide cs: 26.8*; Sm TGR inh: -23.4%; FBPA Giardia inh: -8.0%; Tb PYK inh: -3.6%; Shiga toxin inh: 42.6*

Screening results: PubChem, National Center for Advancing Translational Sciences (NCATS)
